Measurements published in PubChem BioAssay.
Values joined by “and” are separate entries in the source; they are usually repeats but may differ in a detail not shown here. Equal entries are not always repeated. Active and inactive are the calls of the source.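 How the source made its calls, unless noted: active means compounds whose cell count with miR-34 switched on is under 0.7 times the count with it off; inactive means the rest.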

What was measured:
[1] = tested on: Aerobactin synthetase IucA (Klebsiella pneumoniae); experiment: IucA aerobactin synthetase inhibitors, biochemical, Tocris library, absorbance (AID 1345561; call rule not given here;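 further: 100% = enzyme without compound and 0% = no enzyme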); details: purified IucA enzyme assay, absorbance (OD) read-out; stronger effect = lower value;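 tested at 8 µM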
[2] = sensitizers of A549 cells to miR-34 induction, primary screen, imaging, A549 dox-inducible miR-34, nuclei and caspase counts (AID 1347080); details: A549 miR-34 inducible, Hoechst nuclei count, 48 h
[3] = viability rescue of complex I mutant cybrids, primary screen, cell-based, galactose medium, ATP luminescence (AID 1645843;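 active means z-score of at least 1.8 in each of two replicates, scored against plate mean and spread of sample wells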;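 further: positive z means more ATP and so rescue of galactose-driven cybrid death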); details: complex I mutant cybrid cells, 72 h, stronger effect = higher value
[4] = stronger effect = lower value, cell number ratio, induced over uninduced
[5] = measured here: relative caspase fold change +Dox/-Dox
[6] = measured here: total cells with miR-34 induction, stronger effect = lower value
[7] = measured here: total cells without miR-34 induction

Compound | remaining activity [1] | fold change [2, 4] | fold change [2, 5] | cell count [2, 6] | cell count [2, 7] | z-score [3]
N#CC(Cc1ccc(O)cc1)c1ccc(O)cc1 (stereo not drawn) | 90.6% (inactive) | 0.917 (inactive) and 0.865 (inactive) | 0.401 and 1.73 | 5410 and 8710 | 5900 and 10100 | 2.66 (active)
Cc1cc(Cn2cnc3c2C[C@@H](C(=O)O)N(C(=O)C(c2ccccc2)c2ccccc2)C3)ccc1N(C)C | 122% (inactive) | 0.877 (inactive) | 0.611 | 8880 | 10100 | 0.245 (inactive)
N=C(N)c1ccc(N2CCN(C3CCN(CC(=O)O)CC3)CC2)cc1 | 115% (inactive) | 1 (inactive) | 0.72 | 9390 | 9350 | -0.165 (inactive)
C/C(O)=C1/C(=O)[C@@H]2[C@H]3c4c[nH]c5cccc(c45)C[C@H]3C(C)(C)N2C1=O | 119% (inactive) | 0.988 (inactive) | 1.54 | 6050 | 6130 | -0.525 (inactive)
c1ccc2sc(N3CCN(Cc4ccc5c(c4)OCO5)CC3)nc2c1 | 98.7% (inactive) | 0.958 (inactive) | 0.859 | 9100 | 9500 | -0.155 (inactive)
COC(=O)[C@H]1C2C[C@H]3c4[nH]c5ccccc5c4CCN3C[C@H]2CC[C@@H]1O (stereo partly drawn) | 106% (inactive) | 0.968 (inactive) | 0.826 | 8540 | 8820 | -0.115 (inactive)
CCCn1c(=O)c2[nH]c(-c3ccccc3)nc2n(CCC)c1=O | 113% (inactive) | 1.13 (inactive) | 0.687 | 4790 | 4230 | -0.115 (inactive)
c1ccc2cc(C3=NCCN3)ncc2c1 | 113% (inactive) | 0.991 (inactive) | 0.685 | 9570 | 9660 | -0.34 (inactive)
O=C(/C=C/c1ccccc1)NC(NC(=S)Nc1ccc(Cl)cc1)C(Cl)(Cl)Cl (stereo not drawn) | 118% (inactive) | 0.939 (inactive) | 1.5 | 2530 | 2700 | -0.74 (inactive)
CC(C)C[C@H](NC(=O)N1CCCCCC1)C(=O)N[C@H](Cc1cn(C)c2ccccc12)C(=O)N[C@H](Cc1ccccn1)C(=O)O | 87.9% (inactive) | 0.819 (inactive) | 0.926 | 7880 | 9620 | 1.25 (inactive)
Nc1nc2c(nc(Br)n2[C@@H]2O[C@@H]3COP(=O)(O)O[C@H]3[C@H]2O)c(=O)[nH]1 | 113% (inactive) | 0.972 (inactive) | 0.761 | 9650 | 9930 | -0.25 (inactive)
NC(=O)N1c2ccccc2CC(O)c2ccccc21 (stereo not drawn) | 111% (inactive) | 0.942 (inactive) | 0.846 | 8870 | 9420 | -0.055 (inactive)
O/N=C/c1ccc(-c2ccc(O)c(F)c2)c(Cl)c1O | 117% (inactive) | 0.891 (inactive) | 1.26 | 7880 | 8840 | -0.63 (inactive)
COc1cc([C@@H]2c3cc4c(cc3C(OC3OC5COC(C)OC5C(O)C3O)C3COC(=O)[C@@H]32)OCO4)cc(OC)c1O (stereo partly drawn) | 116% (inactive) | 1.07 (inactive) | 0.575 | 4900 | 4590 | -0.765 (inactive)
Cc1cc(C)cc(C(=O)N(C)[C@H](Cc2ccc(-c3ccccc3)cc2)C(=O)N[C@@H](Cc2c[nH]c3ccccc23)C(=O)O)c1 | 125% (inactive) | 0.884 (inactive) | 0.967 | 8970 | 10100 | 7.92 (active)
CCn1c(=O)[nH]c2ccccc21 | 111% (inactive) | 0.854 (inactive) | 1.07 | 7770 | 9100 | -0.455 (inactive)
O=C(Nc1c(-c2cccs2)nc2ccccn12)c1ccc(Cl)cc1 | 108% (inactive) | 0.889 (inactive) | 0.893 | 8490 | 9560 | 1.35 (inactive)
NC(Cn1ccc(=O)n(Cc2ccccc2C(=O)O)c1=O)C(=O)O (stereo not drawn) | 98.2% (inactive) | 0.925 (inactive) | 1.4 | 8950 | 9680 | 0.13 (inactive)
